# Test results published in PubChem BioAssay AID2315 (National Center for Advancing Translational Sciences (NCATS), 2010).
# Hit rate of the full screen: of about 290,000 compounds, about 27,000 (9.3%) were called active. No stated cut-off is given here; in the data, active means inhibition mostly above about 28% (no sharp cut-off); inactive means mostly below about 43%. The list comes from a sample in which actives are over-represented; it also holds similar structures and randomly drawn compounds.
# Experiment: A qHTS for Small Molecule Inhibitors of Shiga Toxin; further: 0% is about no effect
# Conditions: Vero cells, Shiga toxin protein synthesis inhibition reporter; at 38.7 µM, hits give high values
row,SMILES,inhibition
1,Fc1ccc(CSc2nnc(-c3cc4c(s3)-c3ccccc3CC4)o2)cc1,-15% (inactive)
2,S=C(NCCCc1ccccc1)Nc1ccc(Br)cc1,0.943% (inactive)
3,COc1ccc(CN2C(=O)C(C)S/C2=N/N=C/c2ccco2)cc1 (stereo unspecified),137% (active)
4,O=C(Oc1cccnc1)c1cc2ccccc2oc1=O,1.26% (inactive)
5,CC(NCCc1ccc(S(N)(=O)=O)cc1)C(=O)NCc1ccccc1 (stereo unspecified),45.3% (inactive)
6,COc1ccccc1CNC(=O)C1CCN(C(=O)[C@@H]2Cc3ccccc3CN2)CC1,13.3% (inactive)
7,COC(=O)CSc1nc(C2CC2)nc2ccccc12,-5.63% (inactive)
8,CC(Sc1nc(-c2ccccc2)cc(C(F)(F)F)n1)C(=O)Nc1ccc2c(c1)OCO2 (stereo unspecified),-14.3% (inactive)
9,Cc1ccc(C)c(OCc2cc(C(=O)N3CCN(c4cnccn4)CC3)no2)c1,-3.53% (inactive)
10,COc1ccc(CN2CCCC(C(=O)N3CCCCC3)C2)cc1 (stereo unspecified),-9.61% (inactive)
11,O=c1c2cc([N+](=O)[O-])ccc2nc2n1CCC2,-7.31% (inactive)
12,O=C(Nc1ccc2c(c1)OCO2)c1ccc(N2C(=O)c3ccccc3C2=O)cc1,17.3% (inactive)
13,CN1C2CCC1CC(NC(=O)c1ccc([N+](=O)[O-])cc1)C2 (stereo unspecified),-5.48% (inactive)
14,Cc1cccc(OCC(O)Cn2c(N3CCCCC3)nc3c2c(=O)[nH]c(=O)n3C)c1 (stereo unspecified),35.6% (inactive)
15,COC(=O)c1c(NC(=O)C2CC(C)=C(C)CC2C(=O)O)sc2c1CCCCC2 (stereo unspecified),-7.33% (inactive)
16,COc1ccc(-c2noc(CSc3ccc(C)cc3)n2)cc1,14.3% (inactive)
17,CCN(CC)S(=O)(=O)c1ccc(C(=O)N2CCN(C3=NS(=O)(=O)c4ccccc43)CC2)cc1,16.6% (inactive)
18,CC(=O)N1CCC(C(=O)OCc2ccc(Cl)cc2)(c2ccccc2)CC1,-6.33% (inactive)
19,Cc1ccccc1CNC(=O)CCC(=O)N1Cc2ccccc2Oc2ncccc21,13.6% (inactive)
20,Cc1ccc(NC(=S)NC2CCCC2)cc1,85% (active)
21,O=C(NC(Cc1c[nH]c2ccccc12)C(=O)N/N=C/c1ccc(Br)cc1)c1cccs1 (stereo unspecified),-8.84% (inactive)
22,COc1ccc(NC(=O)CC(NC(C)c2ccccc2)C(=O)O)cc1 (stereo unspecified),-9.37% (inactive)
23,CC(Sc1nnc(-c2ccccc2F)n1C1CC1)C(N)=O (stereo unspecified),-9.07% (inactive)
24,COc1ccc(CCc2nc(-c3cccs3)no2)cc1,120% (active)

row,SMILES,inhibition
1,CCCCSc1nnc(-c2ccc(NC(=O)CC)cc2)n1C,-10.7% (inactive)
2,COc1cccc(NC(=O)c2ccc(S(=O)(=O)N(C)C)cc2)c1,70.6% (inactive)
3,O=C(CN1C(=O)COc2ccc(Cl)cc21)Nc1ccc(N2CCOCC2)cc1,-16.6% (inactive)
4,COc1ccc(CNC(=O)/C(C#N)=C/c2cccc(OC)c2OC)cc1,-10.4% (inactive)
5,CCC(NC(=O)c1ccccc1NC(=O)c1ccccc1)C(=O)NNC(=O)CSc1nc2ccccc2o1 (stereo unspecified),23.3% (active)
6,CN(C)S(=O)(=O)c1ccc2oc(SCC(=O)Nc3ccccc3F)nc2c1,113% (active)
7,CCN1/C(=C/C(=S)Nc2ccccc2)Sc2ccccc21,62.5% (active)
8,CC(=O)Nc1c2c(nn1-c1ccc(C)cc1C)CS(=O)C2 (stereo unspecified),-1.19% (inactive)
9,COc1cccc(N(CC(=O)Nc2cccc(F)c2)S(C)(=O)=O)c1,12.9% (inactive)
10,Cc1ccc(-c2nc(CSCC(=O)NC3CCN(Cc4ccccc4)CC3)c(C)o2)cc1,1.51% (inactive)
11,Cc1nnc(NC(=O)C(c2ccccc2)c2ccccc2)s1,-9.41% (inactive)
12,CCOc1ccc(CN2CCN(Cc3ccc4cc(F)ccc4n3)CC2CCO)cc1 (stereo unspecified),-9.76% (inactive)
13,Nc1c(C(=O)c2cccs2)sc2nsc(SCCN3CCCCC3)c12,45.8% (active)
14,COC(=O)c1ccc2c(=O)n(CCN3CCOCC3)c(SCC(=O)Nc3cccc(OC)c3)nc2c1,-7.42% (inactive)
15,COc1ccc(N/N=C2/CCCCC2=O)cc1,34.6% (inactive)
16,COc1ccccc1C1C(C(N)=O)=C(C)Nc2nc(CCCO)nn21 (stereo unspecified),-12.2% (inactive)
17,COCn1c(C(O)c2ccccc2)cc2ccccc21 (stereo unspecified),-6.57% (inactive)
18,CCc1c(O)nc(SCC(=O)N2CCCCC2)n(-c2ccccc2C)c1=O,13% (inactive)
19,Cn1cccc1/C=N/NC(=O)CNc1cccc2ccccc12,6.61% (inactive)
20,COc1ccc(-c2oc3ncnc(NCCCO)c3c2-c2ccc(OC)cc2)cc1,-19.7% (inactive)
21,Cc1nc(N2CCN(c3ccccn3)CC2)c2c(C)c(C(=O)Nc3ccc(F)cc3)sc2n1,-7.13% (inactive)
22,CN(c1ccccc1)S(=O)(=O)c1ccc(C(=O)NCCc2ccccc2)cc1,50.1% (active)
23,COC(=O)CSc1nnc(NC(=O)CCc2ccccc2)s1,10.7% (inactive)
24,CCCn1c(CCNc2nc(-c3ccc(OC)cc3)cs2)nc2ccccc21,20.9% (inactive)

row,SMILES,inhibition
1,Cc1cc2ccccn2c1C(=O)c1cccc(F)c1,21% (inactive)
2,CCc1cccc(NC(=S)N(CCN(C)C)C2CCN(C(C)C)CC2)c1,-1.09% (inactive)
3,S=c1[nH]nc(-c2cc(-c3ccccc3)n[nH]2)n1/N=C/c1c2ccccc2cc2ccccc12,-4.79% (inactive)
4,COc1ccc(/C=C/C(=O)c2ccc(OC)cc2O)cc1,42.2% (active)
5,O=C(NCCCc1ccccc1)C1CCC(=O)N(CCc2ccc(Cl)cc2)C1 (stereo unspecified),35.2% (active)
6,Cc1noc(C)c1COc1cccc(C(=O)Nc2cccnc2)c1,-6.89% (inactive)
7,Cc1ccc(C(=O)NC23CC4CC(CC(C4)C2)C3)c(Cl)c1,6.22% (inactive)
8,Cc1ccc(CNC(=O)c2ccc(CS(=O)Cc3cccc(Cl)c3)o2)cc1 (stereo unspecified),-5.59% (inactive)
9,O=c1[nH]c2cccnc2n1-c1ccc([N+](=O)[O-])cc1,6.32% (inactive)
10,CCOC(=O)c1sc2nc(SC)nc(-c3ccccc3)c2c1N,-14% (inactive)
11,Cc1cccc(C(=O)Nc2ccc(C(=O)/C=C/c3cccs3)cc2)c1,99.7% (active)
12,COC(=O)c1ccc(C(NC(=O)OCc2ccccc2)/C(C)=C/[C@@H](C)C(=O)NCc2ccc(OC)c(OC)c2)cc1 (stereo partly specified),-13.4% (inactive)
13,N#Cc1cccc(NC(=O)CCC2CCCC2)c1,33.8% (active)
14,CC(=O)Nc1ccc(S(=O)(=O)Nc2nccc(/C=C/c3ccccc3F)n2)cc1,21.8% (inactive)
15,COc1ccc(C(=O)NC(C)c2nccs2)cc1OC1CCN(C(C)C)CC1 (stereo unspecified),-1.47% (inactive)
16,Cc1cc(C(F)F)n2nc(C(=O)Nc3ccc(S(=O)(=O)NC45CC6CC(CC(C6)C4)C5)cc3)nc2n1,-15.3% (inactive)
17,COc1ccc(Cc2nc(-c3ccccn3)no2)cc1OC,56.5% (active)
18,C=CCC1(CC=C)CCCN1C(=O)c1cc(COc2ccc(-n3cncn3)cc2)on1,40.9% (inactive)
19,CC(C)(C)c1ccc(OC(=O)N2CCCCC2)cc1,104% (active)
20,COC(=O)C1=CN(Cc2ccc(OC)cc2)C=C(C(=O)OC)C1c1ccc(O)c(OC)c1,-14.4% (inactive)
21,COc1ccc(OC)c(NC(=S)N2CCc3ccccc3C2)c1,46.8% (active)
22,CC(C)NC(=O)C(=O)N/N=C/c1ccco1,-4.96% (inactive)
23,COCc1nnc(NC(=O)c2ccc3c(c2)OCO3)s1,59.3% (active)
24,N#Cc1nc(COc2ccc(-c3ccccc3)cc2)oc1NCc1cccnc1,56.8% (inactive)

row,SMILES,inhibition
1,CCSc1nsc(NC(=O)Nc2ccccc2OC)n1,27.4% (active)
2,O=C(Oc1cccc(NC2=NS(=O)(=O)c3ccccc32)c1)c1ccncc1,2.4% (inactive)
3,CCOC(=O)c1cc2cc3ccccc3cc2oc1=O,43.1% (active)
4,CCn1c(SCC(=O)N(C)C2CCS(=O)(=O)C2)nnc1-c1cccs1 (stereo unspecified),-0.571% (inactive)
5,CC(=O)NC(CC(=O)Nc1nccs1)c1ccccc1 (stereo unspecified),14.1% (inactive)
6,CC(=O)NCCC(=O)Nc1nc(-c2ccc3c(c2)OCCO3)cs1,50% (active)
7,Cc1cccc(NC(=O)c2ccc(COc3ccccc3[N+](=O)[O-])o2)n1,32.9% (inactive)
8,COC(=O)N/N=C/c1ccc(/C=N/NC(=O)OC)cc1,-9.65% (inactive)
9,COC(=O)c1cc(S(=O)(=O)Nc2ccc(C)c(F)c2)c[nH]1,9.13% (inactive)
10,O=C(CN1CCN(S(=O)(=O)/C=C/c2ccccc2)CC1)Nc1ccc(N2CCOCC2)cc1,-7.43% (inactive)
11,COc1ccc(CNC(=O)C2CCN(C(=O)c3ccccc3)CC2)cc1,-21.8% (inactive)
12,COc1ccc(OCC(=O)Nc2ccc(NC(=O)c3ccco3)c(C)c2)cc1,19.3% (inactive)
13,O=C1COc2ccc(S(=O)(=O)NCCc3ccc(Cl)cc3)cc2N1,2.79% (inactive)
14,Cc1ccc2c(=O)cc(C(=O)NCCc3ccc(S(N)(=O)=O)cc3)oc2c1C,3.06% (inactive)
15,COc1ccc(C(CNCC(=O)Nc2ccccc2F)N(C)C)cc1 (stereo unspecified),7.34% (inactive)
16,COc1ccc(/C(N)=N/OC(=O)Oc2ccccc2)cc1,-9.52% (inactive)
17,COC(=O)C1(C)NC(c2ccc(C)cc2)C2C(=O)N(c3ccc(F)cc3)C(=O)C21 (stereo unspecified),-13.6% (inactive)
18,O=C(Nc1ccc(NC(=O)c2cccs2)cc1)c1ccc2ccccc2c1,24.5% (inactive)
19,Cc1cc(NC(=O)Nc2ccccc2[N+](=O)[O-])no1,28.7% (inactive)
20,Cc1ccc(OS(=O)(=O)c2ccc(-c3csc(C)n3)s2)c(C)c1,-11.1% (inactive)
21,Cn1c(CN2CCOCC2)nc2cc(NC(=O)c3ccc(Cl)cc3)ccc21,69.5% (active)
22,COc1ccc(CNC(=O)C2CCN(C(=O)c3ccco3)CC2)cc1,-12.4% (inactive)
23,COc1cc(C(=O)NN(CCC#N)C2=NS(=O)(=O)c3ccccc32)cc(OC)c1OC,-7% (inactive)
24,O=C(Nc1nnc(S(=O)(=O)N2CCCCCC2)s1)c1cccc(Br)c1,-2.66% (inactive)
